From PubChem
Tb PGK inh = T. brucei PGK inhibition; AID 602233; P07378; PGK/GAPDH coupled, Kinase-Glo luminescence, 60 min; Potency, µM (top dose mostly 57.5 µM), usual class: inhibitors; actives 0.043% (n = 380,000); also: nearly all actives have a fitted effect of over 60% in size
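Recombinant glycosomal PGK reaction used 1,3-bisphosphoglycerate generated in-well by GAPDH (100nM final) in 100mM TEA pH 7.6, 5mM MgCl2, 0.01% Tween-20. After 60 minutes at room temperature, ATP was read by Kinase-Glo Plus luminescence end-point.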
WRN helicase inh = inhibitors of human WRN helicase. AID 651768. actives 0.46% (n = 360,000). Potency, µM (highest dose often 114 µM), actives largely listed as inhibitors. WRN helicase unwinding, fluorescent forked duplex, kinetic; also: nearly all actives have a fitted effect of over 55% in size
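WRN at 20 nM final was preincubated with compound for 15 min at room temperature; reaction started with 100 nM forked duplex oligonucleotide carrying fluorophore and quencher plus 2 mM ATP (final). Unwinding followed kinetically by red fluorescence (ex 525/em 598 nm).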
GRP78 ERSR act = induces the endoplasmic reticulum stress response in human glioma cells; U87-MG GRP78 promoter luciferase reporter, 16 h; Potency, µM, most hits filed as activators; actives 0.02% (n = 420,000); AID 602332; also: series mostly up to about 76 µM; nearly all actives have a fitted effect of over 35% in size
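Stably transfected U87-MG human glioma cells carrying a GRP78-based luminescent sensor were seeded at 1000 cells/well, pin-dosed with compounds and incubated 16 h. Luciferase reagent was then added, and end-point luminescence was read after 10 min at room temperature.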
Pin1 inhibitor = inhibitors of human Pin1. Q13526. Pin1 FP peptide displacement, HiFluor488, 10 min. Potency, µM (titrated, usually from 115 µM), usual class: inhibitors. actives 0.009% (n = 390,000). AID 504891; active = well fitted inhibition curve with a large enough effect in the polarisation, with a control signal flat, not every such curve was filed as active; inconclusive = small, poorly fitted or top-dose-only effect, or effect the other way, or a change in a side signal; inactive = no such curve, though single readings can be large or run the other way; the % refers to the polarisation
Target sequence (Q13526 whole entry, looked up): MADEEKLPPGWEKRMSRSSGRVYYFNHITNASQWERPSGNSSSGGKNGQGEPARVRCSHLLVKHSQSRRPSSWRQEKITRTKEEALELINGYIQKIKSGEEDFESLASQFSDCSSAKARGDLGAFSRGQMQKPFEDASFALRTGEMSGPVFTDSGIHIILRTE
PI5P4K alpha inh = inhibitors of human PI5P4K alpha; actives 1.2% (n = 330,000); P48426; PI5P4Kalpha enzyme, ADP-Glo luminescence, 60 min; hits give low values; max response, %; active = max response of -50% or lower; inconclusive = between -30% and -50%; inactive = -30% or higher; also: value at the top dose of about 77 µM
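ADP-Glo luminescence end-point read after a 60 min room-temperature kinase reaction of PI5P4Kalpha plus substrate, initiated with ATP at 5 microM final. Buffer: 0.038 M HEPES pH 7.4, EGTA, 0.1% CHAPS, 5% DMSO.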
FEN1 inhibitor = blocks human flap endonuclease 1; actives 0.35% (n = 390,000); Recombinant FEN1 flap cleavage, fluorescence, 15 min; AID 588795; Potency, µM (highest dose often 114 µM), actives largely listed as inhibitors; P39748; also: nearly all actives have a fitted effect of over 65% in size
Target sequence (P39748 whole entry, looked up): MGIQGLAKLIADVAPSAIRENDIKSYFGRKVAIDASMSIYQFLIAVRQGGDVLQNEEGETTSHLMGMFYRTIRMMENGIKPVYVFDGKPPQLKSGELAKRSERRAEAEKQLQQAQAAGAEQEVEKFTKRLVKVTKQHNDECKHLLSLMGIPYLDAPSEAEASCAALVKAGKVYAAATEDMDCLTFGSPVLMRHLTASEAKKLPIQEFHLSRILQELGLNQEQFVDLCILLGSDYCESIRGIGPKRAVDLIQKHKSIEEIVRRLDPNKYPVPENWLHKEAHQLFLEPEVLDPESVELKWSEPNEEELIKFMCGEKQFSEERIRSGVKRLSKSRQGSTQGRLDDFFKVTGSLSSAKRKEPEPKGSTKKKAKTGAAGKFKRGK
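FEN1 at 10 nM preincubated with compounds 15 min at room temperature, then flap DNA substrate added at 50 nM final. Signal read at 0 and 15 min; concentration-response fitted with four-parameter Hill equation.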
Hits are given with their value; i = inactive; ? = inconclusive; nt = not tested or not shown; [ ] = dose if it differs, or a comment. Shown are actives, neighbours in structure and some others; about 1.3% of the full set was active somewhere. Unless noted, calls follow the shape of the dose curve; as a rule, active = well fitted curve in the direction sought with a large enough effect; inconclusive = small, poorly fitted or top-dose-only effect, or another doubt; inactive = no such curve, though single readings can be large; an effect the other way counts as inactive or inconclusive.

SMILES	Tb PGK inh	WRN helicase inh	GRP78 ERSR act	Pin1 inhibitor	PI5P4K alpha inh	FEN1 inhibitor
CCOc1cc(/C=C2\C(=O)N(c3nc(-c4ccc(Br)cc4)cs3)N=C2c2ccccc2)ccc1O	i	i	i	nt	-83	50µM
Cc1cc(/C=C2\SC(=S)NC2=O)c(C)n1-c1ccc(O)cc1	i	?	i	?	-83	i
N#CC(=C(O)COC(=O)Cc1c[nH]c2ccccc12)c1nc2ccccc2[nH]1	i	i	i	?	-54	i
CC(=O)Nc1cccc2cc(S(=O)(=O)O)ccc12	nt	i	i	nt	i	nt
O=C(NC1CCCCC1)C(c1ccccc1F)n1c(=O)c(-c2ccco2)nc2ccccc21 (stereo not given)	nt	i	nt	nt	-69	nt
Nc1ccc(-c2c3ccc(=O)cc-3oc3cc(O)ccc23)cc1C(=O)O	?	?	i	?	i	i
C/C(=N\NC(=O)c1cc(C)nc2ccccc12)c1ccco1	i	i	i	i	i	i
Cc1ccc(CNC(=O)c2cccc3c2C(=O)c2ccc(N4CCCCC4)cc2S3(=O)=O)cc1	i	50µM	i	?	i	i
Cc1cc(N(C)C)ccc1[N+](=O)[O-]	i	i	i	i	i	i
O=C(CCNC(=O)c1ccc(Br)cc1)NCc1ccco1	i	i	i	i	i	i
COc1cc(CN2C(=O)CC[C@@H]3CN(Cc4ccccn4)CC[C@@H]32)cc(OC)c1OC	nt	nt	i	nt	nt	nt
CCOc1cc(-c2c(C#N)c(=O)[nH]c3c2c(C)nn3-c2ccc(F)cc2)ccc1O	i	i	i	i	-56	i
CCOC(=O)/C=C1\SCC(=O)N1CC(=O)c1ccc[nH]1	i	i[11.6 µM]	i	i	-53	i
S=C(SSC(=S)N1CCOCC1)N1CCOCC1	nt	i	i	nt	-88	nt
Nc1c(C(=O)OCC(=O)Nc2cccc([N+](=O)[O-])c2)[nH]c(=O)[nH]c1=O	18µM	?	i	?	?	?
N#C/C(=C(\O)Cc1ccccc1)c1nc2ccccc2[nH]1	i	i	i	i	i	i
CC(C)(C)N1C(=O)Cc2c1nc(N)c1c(N)nc(N3CCCCC3CO)c(C#N)c21 (stereo not given)	i	?	i	i	-58	i
Cc1ccc(N2C(=O)C3C4C=CC(CC4)C3C2=O)cc1[N+](=O)[O-] (stereo not given)	i	i	i	i	i	i
CNC(CC(=O)c1ccc([N+](=O)[O-])cc1)C(Cl)(Cl)Cl (stereo not given)	i	44.7µM	i	i	i	i
O=C(O)c1ccc(N2C(=O)CC(N3CCN(c4ccc(Cl)cc4)CC3)C2=O)cc1 (stereo not given)	i	i	i	i	i	i
Cc1oc(C)c2c(=O)ccc3c(c12)OC(N)=C(C#N)C3c1ccccc1 (stereo not given)	i	?	i	?	?	i
COc1cc2c(NC3CCN(C)CC3)nc(N3CCCN(C)CC3)nc2cc1OCCCN1CCOCC1	nt	nt	i	nt	nt	22µM
Nc1ccc2c(O)cc(S(=O)(=O)O)cc2c1	?	?	i	?	-58	8.9µM
O=C(C[N+]12CN3CN(CN(C3)C1)C2)c1ccc(O)c(O)c1	nt	nt	i	nt	nt	14µM
CC(=O)N1CCc2c(sc(NC(=O)c3ccc([N+](=O)[O-])o3)c2C(N)=O)C1	i	i	i	nt	-65	nt
SMILES	Tb PGK inh	WRN helicase inh	GRP78 ERSR act	Pin1 inhibitor	PI5P4K alpha inh	FEN1 inhibitor
COc1ccc(CCN2C(=O)C=CC2=O)cc1OC	i	32µM	i	i	i	i
CCOc1ccc(C(=O)N/N=C/c2ccc(-c3ccc(S(=O)(=O)Nc4ncccn4)cc3)o2)cc1	i	?	i	nt	nt	?
CCOC(=O)C1(C)CCCN(C(=O)c2ccccc2F)C1 (stereo not given)	nt	i	i	nt	i	nt
COc1cccc(-c2cc(NC=O)c3ncc(-c4cccc(C(=O)N(C)C)c4)n3c2)c1	nt	?	i	nt	-68	nt
Cc1ccc2scc(N3CCN(c4ccc(F)cc4)CC3)c(=O)c2c1	i	nt	i	i	nt	i
Nc1nc(Nc2cccc(Cl)c2)nc(NCCO)c1[N+](=O)[O-]	i	i	i	i	-63	?
CN(C)S(=O)(=O)c1cccc(NC(=S)N/N=C/c2cccc(O)c2)c1	i	i	i	i	i	i
COc1ccc2c(c1)-c1nc(N)sc1CC2	i	i	i	i	i	i
Cc1cc(C(=O)NCC2CCC3(CCN(Cc4ccc5ccccc5c4)CC3)O2)n(C)n1 (stereo not given)	nt	nt	i	nt	nt	nt
CCOC(=O)C(=O)Cc1cccnn1	?	50µM	i	nt	i	i
COc1ccc(/C=N/N=C2/NC(=O)C(CC(=O)O)S2)cc1OCc1ccc(Cl)cc1Cl (stereo not given)	i	?	i	?	-56	i
COc1ccc(C(=O)CC(Nc2ccc([N+](=O)[O-])cc2)c2ccc(OC)cc2)cc1 (stereo not given)	i	i	i	i	nt	i
Clc1nc(-c2ccccc2)c2ccccc2n1	i	i	i	i	i	i
CCOc1ccccc1NC(=O)CCS(=O)(=O)c1ccc(Br)cc1	?	50µM	i	?	i	i
Cc1ccc2[nH]c(=O)c(C(c3nnnn3C(C)(C)C)N(Cc3ccco3)CC3CCCO3)cc2c1 (stereo not given)	nt	i	i	i	nt	i
O=C1Nc2ccccc2C1=Nc1ccc(S(=O)(=O)Nc2nccs2)cc1	?	20µM	i	nt	-79	50µM
COc1cc2c(NC3CCN(C(C)C)CC3)nc(N3CCCN(C)CC3)nc2cc1OCCOCCN1CCCC1	nt	nt	i	nt	nt	20µM
O=S(=O)(O)c1cccc(N=Nc2c(O)ccc3ccccc23)c1	i	i	i	?	-54	?
CCn1c(-c2ccccc2F)nc2cc(C(=O)NCc3ccc(C)o3)cc(NC(C)=O)c21	nt	nt	i	nt	nt	nt
O=C(NNC(=O)c1cccnc1)NC1CCCCC1	i	i	i	i	i	i
Nc1nonc1NC(=O)CSc1ncccc1C(=O)O	i	i	i	i	nt	i
Cc1cnc(SCc2ccccn2)nc1C1CCCN(C(=O)c2ccc(-c3ccccc3F)cc2)C1 (stereo not given)	nt	nt	i	nt	nt	nt
CC1=C(C(=O)OCc2ccccc2)C(c2ccc(Cl)cc2Cl)NC(=O)N1CCCC(=O)O (stereo not given)	i	i	i	i	-76	i
COc1ccc(CCNC(=O)c2ccc3nc(-c4ccco4)c(-c4ccco4)nc3c2)cc1OC	i	35µM	i	?	-55	?
CCN(CC)CCOC(=O)c1ccc(N/C=C(/C#N)c2nc(-c3ccc(OC)c(OC)c3)cs2)cc1	i	i	i	i	-77	?
SMILES	Tb PGK inh	WRN helicase inh	GRP78 ERSR act	Pin1 inhibitor	PI5P4K alpha inh	FEN1 inhibitor
COc1cccc(-c2cnc3c(NC=O)cc(-c4cccc(C(=O)N(C)C)c4)cn23)c1	nt	i	i	nt	?	nt
O=C(COC(=O)/C=C/c1ccco1)NCc1ccccc1Cl	i	i	i	i	i	i
COc1cccc(C2c3c(ncn(-c4ccccc4OC)c3=N)Oc3ccc4ccccc4c32)c1 (stereo not given)	nt	nt	nt	i	nt	nt
C=CCc1cccc2cc(C(=O)Nc3ccccc3C(=O)O)c(=O)oc12	i	?	i	i	-60.7	i
CCCCNC(=O)c1sc2ncnc(NCC3CCCO3)c2c1C (stereo not given)	nt	nt	i	nt	nt	nt
COc1ccccc1C1CN(Cc2cccc(OCCO)c2)Cc2ccccc2O1 (stereo not given)	nt	nt	i	nt	nt	nt
Cc1cc(C)c(S(=O)(=O)Nc2cc(SCC(=O)O)c(O)c3ccccc23)cc1C	i	22µM	?	?	-60	i
